# CHOP inhibitor: inhibitors of CHOP promoter induction, primary screen, cell-based, unfolded protein response, luciferase reporter | 3.8% of 220,000 active | CHO-K1 CHOP-promoter luciferase, tunicamycin-induced, 15-18 h | inhibition, % at 10 µM;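 active = compounds that reduced the stress-induced luciferase reporter signal by more than about 70% of percent inhibition, limit read from the data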;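 note: 0% = tunicamycin plus vehicle and 100% = wells without tunicamycin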
# Hsp70 act: Hsp70 transcriptional activators, primary screen, cell-based, HeLa, Hsp70 promoter luciferase, luminescence, 10 µM | HeLa Hsp70 promoter luciferase reporter; scaled: vehicle 0, proteasome-inhibitor control 100% | activation, % at 10 µM | 0.04% of 200,000 active;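 active = activation above the mean across all tested compounds plus 3 SD, cutoff set per campaign, cut at about 5.5% in these data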;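 note: 100% = MG132 at 30 µM as the positive control and 0% = DMSO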
# S1P4 antag: S1P4 receptor antagonists, primary screen, cell-based; S1P4-expressing cells, antagonist mode, reporter read-out; inhibition, % at 4.98 µM; 0.26% of 220,000 active; Sphingosine 1-phosphate receptor 4 (Homo sapiens), O95977; AID 1510, 2009; in the data active = inhibition above about 29%;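 note: 0% = wells stimulated with agonist and 100% = vehicle wells without agonist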
# S1P4 ag: S1P4 receptor agonists, primary screen, cell-based; Sphingosine 1-phosphate receptor 4 (Homo sapiens), O95977; S1P4-expressing cell line, agonist reporter assay; 0.35% of 220,000 active; activation, % at 4.98 µM; in the data active = activation above about 11%;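 note: 0% = DMSO vehicle and 100% = reference agonist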
# S1P4 ag conf: S1P4 receptor agonists, retest, confirmation, cell-based, high throughput. shares compounds with S1P4 ag. S1P4 agonist cell-based reporter assay. activation, % at 4.98 µM. 7% of 740 active. AID 1523, 2009; in the data active = activation above about 12%;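 note: 0% = vehicle and 100% = full reference agonist response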
# S1P1 agonist: S1P1 receptor agonists, human, counter-screen for S1P4 agonist project, cell-based; shares compounds with S1P4 ag; S1P1 agonist cell-based assay, activation; 4% of 740 active; activation, % at 4.98 µM; in the data active = activation above about 21%;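 note: 0% = vehicle wells and 100% = reference agonist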
# Target sequence (P21453 whole entry, looked up): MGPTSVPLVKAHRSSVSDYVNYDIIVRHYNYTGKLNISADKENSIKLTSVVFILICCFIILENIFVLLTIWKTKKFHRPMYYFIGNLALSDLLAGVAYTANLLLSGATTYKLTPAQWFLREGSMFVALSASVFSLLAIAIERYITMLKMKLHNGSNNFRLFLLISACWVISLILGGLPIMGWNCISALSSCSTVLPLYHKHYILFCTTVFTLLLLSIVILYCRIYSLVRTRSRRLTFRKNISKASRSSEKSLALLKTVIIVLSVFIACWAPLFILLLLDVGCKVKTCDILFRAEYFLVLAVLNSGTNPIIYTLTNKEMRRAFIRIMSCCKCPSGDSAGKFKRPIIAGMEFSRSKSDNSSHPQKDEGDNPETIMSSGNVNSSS
# * = called active by the depositor; . = no result given. A selection: hits, their analogues and other compounds. The true share with any hit is near 4.2%.
SMILES,CHOP inhibitor,Hsp70 act,S1P4 antag,S1P4 ag,S1P4 ag conf,S1P1 agonist
COC(=O)N1CCN(c2ccc(Cl)c(Cl)c2)CC1,45,0,14,0,.,.
CCCn1c(=N)n(CCOc2ccc(OC)cc2)c2ccccc21,-9,0,-22,1,.,.
Cc1cc(NCc2ccccn2)n2c(nc3ccccc32)c1C#N,4,0,1,2,.,.
Cn1c(CNC(=O)OC(C)(C)C)nnc1SCc1c(Cl)cccc1Cl,1,.,-5,56*,-2,-11
COc1cc(-c2nc3ccccn3c2/N=C/c2ccc(F)cc2)ccc1O,8,0,-6,-1,.,.
Cn1ccnc1SCCNC(=O)CCc1nnc(CCCCc2ccccc2)o1,7,0,-2,0,.,.
Oc1c(C(c2ccccn2)N2CCCCC2)cc(Cl)c2cccnc12 (stereo unspecified),-8,0,-20,-1,.,.
O=C(N/N=C/c1c[nH]c2ccccc12)C1COc2ccccc2O1 (stereo unspecified),25,0,1,2,.,.
C=CCc1c(C)nc(SC)nc1Nc1ccc(C(=O)O)cc1,12,0,-11,-1,.,.
COc1ccc(F)cc1S(=O)(=O)n1nnc2ccccc21,8,0,-5,74*,-1,1
Cn1cccc1/C=C1\CCc2ccccc2C1=O,48,0,-12,39*,-2,-7
CCOCCCNS(=O)(=O)c1ccc(NC(=O)N2c3ccccc3Sc3ccccc32)cc1,-27,0,0,34*,-3,-9
CC(=O)Nc1ccc(S(=O)(=O)N2CCC(=O)Nc3ccccc32)cc1,-5,0,-67,16*,-3,-4
O=C(O)c1ccc(COc2ccc(CO)cc2Cl)cc1,4,0,-24,1,.,.
COc1cccc(C2CN(c3ccc(F)cc3F)N=C2c2cccs2)c1OC (stereo unspecified),-11,0,-11,25*,15*,43*
Fc1ccc(NCc2cccnc2)cc1F,26,0,-6,0,.,.
Nc1nc(Nc2cccc(Cl)c2)nc(NCc2ccco2)c1[N+](=O)[O-],0,.,-4,0,.,.
CSc1cccc(CN2CCC(CO)(Cc3ccccc3)CC2)c1,18,0,11,16*,-2,-6
O=C(NCCC1=CCCCC1)c1ccc(CN2CCOCC2)cc1,9,0,-26,0,.,.
COc1ccc(-c2nnc(COc3ccc4ccccc4c3)o2)cc1OC,6,0,-13,0,.,.
Clc1ccc(N2N=C(c3cccs3)CC2c2ccco2)cc1 (stereo unspecified),32,0,-4,14*,19*,55*
Cc1onc(C(=O)N2CCOCC2)c1[N+](=O)[O-],-9,0,4,19*,-3,3
Cc1cccc(-n2ncc3c(NCc4cccnc4)ncnc32)c1,-20,.,.,.,.,.
Cc1cc(=O)c2ccccc2n1CC(=O)NCc1ccccc1,2,0,-24,19*,-1,-2
Cc1cc(NC(=O)C2C3C(=O)N(Cc4ccc(Cl)cc4)C(C(=O)NCc4ccccc4)C34C=CC2(C)O4)no1 (stereo unspecified),56,0,-15,18*,-2,-6
SMILES,CHOP inhibitor,Hsp70 act,S1P4 antag,S1P4 ag,S1P4 ag conf,S1P1 agonist
CS(=O)(=O)N(CCc1ccccc1)CC(=O)N1CCCC1,6,.,2,21*,-2,-4
O=C(Nc1ccc(F)cc1F)c1cc2ncc(CCCl)cn2n1,16,0,-10,0,.,.
Cc1ccc(NC(=O)CS(=O)CC(=O)NCCCN(C)c2ccccc2)cc1 (stereo unspecified),24,0,-7,25*,-2,-4
CCOc1ccc(CCNC(=O)COC(=O)c2cccc(OC)c2O)cc1OCC,2,0,-18,13*,-3,-2
CCOC(=O)Cc1nnc2c(Nc3ccccc3F)nc3nonc3n12,27,0,-21,38*,-1,4
CC12c3ccccc3C(c3ccccc31)C1C(=O)N(Cc3cccnc3)C(=O)[C@H]12 (stereo partly specified),6,0,-1,40*,-1,0
COc1ccccc1N1CCN(C(=O)C(Sc2ccccc2)c2ccccc2)CC1 (stereo unspecified),52,0,6,1,.,.
Nc1ccccc1SCC1CSc2nc3ccccc3c(=O)n21 (stereo unspecified),6,0,-2,14*,-2,-9
NC(=O)c1cc2ccc(O)cc2oc1=NCc1ccccc1,54,0,-79,79*,10,6
CC(=O)Nc1nc(SCc2ccc(Cl)cc2Cl)n[nH]1,23,0,10,12*,-2,-1
O=C(c1cccs1)N1CCN(c2ncccn2)CC1,-9,0,9,-5,.,.
Cc1oc2ccc(OCC(N)=O)cc2c1C(=O)OC(C)C,7,0,0,-1,.,.
COc1ccc(CCNC(=O)COC(=O)C23CC4CC(CC(C4)C2)C3)cc1,25,0,-3,11*,0,-5
COc1ccc2occ(C(=O)c3cccs3)c2c1,6,0,-8,166*,-1,3
CC(C)C[C@H](NC(=O)c1nc[nH]c1C(=O)NCc1ccccc1)C(=O)OCc1ccccc1,8,0,-21,20*,26*,0
CCCCCCP(=O)(O)c1ccccc1,14,0,-13,-3,.,.
N#CC1=C(N)Oc2n[nH]c(-c3ccccc3)c2C12C(=O)Nc1ccccc12 (stereo unspecified),18,0,-13,-1,.,.
COc1ccc(N2CC(C(=O)NCc3ccccc3)CC2=O)cc1 (stereo unspecified),-8,0,-12,32*,0,0
Clc1ccc(Cl)c2sc(N3CCCC3)nc12,47,0,3,1,.,.
COC(=O)c1c(-n2c(C)cc(C=O)c2C)sc2c1CCCC2,35,0,2,12*,15*,-3
C=CCSc1nnc(-c2sc(-c3ccccc3)nc2C)n1C,12,0,3,-1,.,.
COc1ccc(/C=N/NC(=O)Cn2nnc3ccccc32)cc1OC,7,0,-11,132*,0,6
CN(C)c1ccc(CN2CCCC(O)C2)cc1 (stereo unspecified),-6,0,-11,0,.,.

# Compound activity as filed in PubChem.
